Consider five compounds from PubChem BioAssay (NCATS).

The target in experiment [1] is Lysosomal acid glucosylceramidase (Homo sapiens) (UniProt P04062). Briefly: Glucocerebrosidase-p2 (AID 348; in the data active = potency below about 10 µM; also: potency is read from the fitted curve at half-maximal effect). The conditions noted are these: purified GBA, blue fluorogenic substrate, 40 min. The method in brief: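 Compounds titrated from 0.6 nM upwards against 0.2 nM enzyme in pH 5.9 citric acid/KH2PO4, taurocholate, tween-20; blue fluorogenic substrate 80 uM, 40 min room temperature, stopped and read Ex 365/Em 440 for AC50.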

Experiment [2] in a line: AP1 Signaling Pathway (AID 357; active = well fitted curve in either direction with a large enough effect, not every such curve was filed as active;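 also: ME-180 reporter cells stimulated with EGF at its EC50 level; % is scaled to controls: 0 for no effect and ±100 for the full control effect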). To be noted: ME-180 AP-1-bla reporter, EGF-induced, beta-lactamase ratio, 5 h; at 7.69 µM (top of the series) unless noted. The procedure, abridged:
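In this screen, ME-180 cells in Opti-MEM with 0.5% dialyzed FBS received EC50 EGF and compound titrations for 5 h. AP-1 reporter beta-lactamase was detected via CCF4 ratio, giving AC50 for positive and negative modulators.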

In experiment [3] the target is Cytochrome P450 1A2 (Homo sapiens) (UniProt P05177). The experiment in a line: p450-cyp1a2 (AID 410). Also: potency is read from the fitted curve at half-maximal effect. To be noted: recombinant CYP1A2, luciferin-ME demethylation, luminescence; series mostly up to 57 µM. The procedure, abridged:
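Inhibition was calculated relative to 57 uM furafylline (full inhibition). The reaction used human CYP1A2 at 20nM with Luciferin-ME at its Km, 100uM, driven by an NADPH-regenerating system for 60 min at room temperature.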

Experiment [4] in a line: Stat Signaling Pathway (AID 446; active = well fitted curve in either direction with a large enough effect, not every such curve was filed as active;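 also: ME-180 cervical cancer cells given 40 pM IL-6 alongside compound; SIE-controlled beta-lactamase reporter measured as 460/530 nm FRET emission ratio; % is scaled to controls: 0 for no effect and ±100 for the full control effect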). The conditions noted are these: ME-180 SIE beta-lactamase reporter, IL-6 stimulated, 5 h; at 7.69 µM (top of the series) unless noted. The procedure, abridged: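 Reporter line: ME-180 cervical carcinoma, SIE-beta-lactamase. Treatment: compound with 40 pM IL-6, 5 hrs, 37 C, in low-serum OPTI-MEM with 10 mM HEPES pH 7.3. Detection: 460/530 nm fluorescence.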

Experiment [5] addresses Glucocorticoid receptor (Homo sapiens) (UniProt P04150). Briefly: GR-EFC Redistribution (AID 451). Also: potency is read from the fitted curve at half-maximal effect. To be noted: CHO-K1 GR-EFC translocation, beta-gal luminescence, 2 h. The procedure, abridged: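 CHO-K1 cells expressing nuclear EA and GR-ED fragments of b-gal; compounds titrated up to 46 uM final, 2 h at 37 C. GR nuclear translocation read as complemented b-gal luminescence after 1 h RT detection.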

Experiment [6] deals with Mitogen-activated protein kinase 10 (Mus musculus) (UniProt Q61831). Briefly: JNK3 AlphaScreen Assay (AID 530; active = well fitted curve in either direction with a large enough effect, not every such curve was filed as active;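 also: kinase came from lysate of stimulated human HepG2 cells; signal reports phosphorylation of biotinylated GST-cJun 1-79 at Ser73 with 10 µM ATP; % is scaled to controls: 0 for no effect and ±100 for the full control effect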). To be noted: JNK3 lysate, c-Jun phosphorylation; series mostly up to 57.1 µM. The method in brief:
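qHTS format: compounds tested as titrations against IL-1beta/TNF-alpha-activated HepG2 lysate JNK3 with biotin-GST-cJun substrate and 10 uM ATP at room temperature. Loss of anti-phospho-cJun AlphaScreen signal indicates inhibition.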
For orientation: In Alpha technology, singlet oxygen from a donor bead excites a nearby acceptor bead.

The target of experiment [7] is 3',5'-cyclic-AMP phosphodiesterase 4B (Homo sapiens) (UniProt Q07343). Briefly: qHTS Assay for Inhibitors of PDE-IV (AID 607; active = well fitted activation curve with a large enough effect in the main read-out, with a control signal flat, not every such curve was filed as active; also: % of control where 0% means no effect). To be noted: HEK293 ACTOne CNG channel cells, membrane potential fluorescence; series mostly up to 22.9 µM. The procedure, abridged: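 Cell-based read-out of cAMP via a modified cyclic nucleotide-gated channel and membrane potential dye (535/590 nm) in HEK293 cells expressing PDE4 endogenously. Compounds tested up to 22.9 uM final; 100 uM RO 20-1724 reference.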

Experiment [8] has as its target Cytochrome P450 3A4 (Homo sapiens) (UniProt P08684). The experiment in a line: qHTS Assay for Activators of Cytochrome P450 3A4 (AID 885; active = well fitted curve in the direction sought with a large enough effect; an effect the other way counts as inactive or inconclusive; also: nearly all actives have a fitted effect of over 65% in size). To be noted: recombinant CYP3A4, Luciferin-PPXE luminescence, 60 min; series mostly up to 57.1 µM. The procedure, abridged:
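Signal was normalized against complete inhibition by 57 uM ketoconazole. The reaction used 20nM CYP3A4 with 25uM Luciferin-PPXE, 10-min compound preincubation and a 60-min NADPH-supported step at RT.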

Experiment [9] has as its target Cytochrome P450 2D6 (Homo sapiens) (UniProt P10635). The experiment in a line: qHTS Assay for Inhibitors and Substrates of Cytochrome P450 2D6 (AID 891; active = well fitted curve in the direction sought with a large enough effect; an effect the other way counts as inactive or inconclusive; also: potency is read from the fitted curve at half-maximal effect; nearly all actives have a fitted effect of over 60% in size). The conditions noted are these: recombinant CYP2D6, luciferin-ME EGE luminescence; series mostly up to 57.1 µM. The method in brief:
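Human CYP2D6 (5 nM) with 30 uM Luciferin-ME EGE (at Km) in 100 mM KPO4, compound preincubated 10 min, then NADPH regeneration system for 60 min at room temperature. Luciferin read by luminescence; normalized to 1.43 uM quinidine.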
A general note: In qHTS, concentration-response curves come from the screen itself.

Experiment [10] is described as follows: qHTS Assay for Lipid Storage Modulators (AID 1519). To be noted: Drosophila S3 cells, BODIPY lipid droplet/cell ratio, laser cytometry, cells loaded with oleic acid; for activity change, negative = inhibition: at 57.5 µM (top of the series). The procedure, abridged:
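Cells seeded at 5,000 per well were treated with compounds over a concentration series and loaded with oleic acid (400 uM, as added). Lipid droplet fluorescence (488 nm excitation, 500-530 nm channel) was read by laser-scanning cytometry and normalized to 20 uM Triacsin C.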

A short description of experiment [11]: Primary qHTS for small molecule stabilizers of the endoplasmic reticulum resident proteome: Secreted ER Calcium Modulated Protein (SERCaMP) assay (AID 1508630; active = well fitted curve in the direction sought with a large enough effect; an effect the other way counts as inactive or inconclusive; also: % is scaled to controls: 0 for no effect and ±100 for the full control effect). The conditions noted are these: SH-SY5Y GLuc-SERCaMP (Gaussia luciferase released on ER calcium loss) secretion, thapsigargin, luminescence; series mostly up to 38.4 µM. The procedure, abridged: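 GLuc-SERCaMP-expressing SH-SY5Y cells, pretreated 16 h with compound, are challenged with thapsigargin to empty ER calcium stores; after 4 h, coelenterazine is added directly to the medium and luminescence is imaged.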

Experiment [12] can be described thus: qHTS Assay for Identification of Small Molecule Agonists for Hypoxia Response Element Signaling Pathway (AID 914; active = well fitted activation curve with a large enough effect in the signal ratio, with a control signal flat, not every such curve was filed as active; the % refers to the signal ratio; also: % of control where 0% means no effect). To be noted: ME-180 (cervical carcinoma) HRE-bla reporter, beta-lactamase ratio, CoCl2, 17 h; activation: stronger effect = higher value. The method in brief:
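HRE-bla ME-180 cells with beta-lactamase reporter under hypoxia response element, compounds with EC50 CoCl2 for 17 hours at 37 C. CCF4 substrate, 460nm/530nm emission ratio gave %Activity; AC50 from titration series.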

The target of experiment [13] is Cytochrome P450 3A4 (Homo sapiens) (UniProt P08684). The experiment in a line: qHTS Assay for Inhibitors and Substrates of Cytochrome P450 3A4 (AID 884; active = well fitted curve in the direction sought with a large enough effect; an effect the other way counts as inactive or inconclusive; also: % is scaled to controls: 0 for no effect and ±100 for the full control effect; nearly all actives have a fitted effect of over 50% in size). The conditions noted are these: recombinant CYP3A4, Luciferin-PPXE luminescence; series mostly up to 57.1 µM. The method in brief:
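20 nM human CYP3A4 with 25 uM Luciferin-PPXE (at KM) in 200 mM KPO4, preincubated 10 min with compound; NADPH regeneration started a 60 min RT reaction. Luciferin detected by luminescence, normalized to 57 uM ketoconazole as full inhibition.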

The target of experiment [14] is Cytochrome P450 2C19 (Homo sapiens) (UniProt P33261). Briefly: qHTS Assay for Inhibitors and Substrates of Cytochrome P450 2C19 (AID 899; active = well fitted curve in the direction sought with a large enough effect; an effect the other way counts as inactive or inconclusive; also: potency is read from the fitted curve at half-maximal effect; nearly all actives have a fitted effect of over 60% in size). To be noted: recombinant CYP2C19, luciferin-H EGE luminescence; series mostly up to 57.1 µM. The procedure, abridged: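 Signal comes from luciferase acting on luciferin released by CYP2C19-mediated hydroxylation of Luciferin-H EGE, 10uM (KM). Assay mix: 5nM enzyme, 50mM KPO4; 60 min at 37C with NADPH regeneration. Data normalized against 57uM ketoconazole.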

The mark [15] stands for this setting: measured here: cell count channel max response.
[16] abbreviates: measured here: lipid channel max response.

Structures are written as SMILES. Results filed as inconclusive are left out. Calls of active or inactive are those of the source. Unless noted, calls follow the shape of the full dose curve.

Chain of Glucocorticoid receptor (Homo sapiens) (P04150 whole entry, looked up, the tested form may be a part): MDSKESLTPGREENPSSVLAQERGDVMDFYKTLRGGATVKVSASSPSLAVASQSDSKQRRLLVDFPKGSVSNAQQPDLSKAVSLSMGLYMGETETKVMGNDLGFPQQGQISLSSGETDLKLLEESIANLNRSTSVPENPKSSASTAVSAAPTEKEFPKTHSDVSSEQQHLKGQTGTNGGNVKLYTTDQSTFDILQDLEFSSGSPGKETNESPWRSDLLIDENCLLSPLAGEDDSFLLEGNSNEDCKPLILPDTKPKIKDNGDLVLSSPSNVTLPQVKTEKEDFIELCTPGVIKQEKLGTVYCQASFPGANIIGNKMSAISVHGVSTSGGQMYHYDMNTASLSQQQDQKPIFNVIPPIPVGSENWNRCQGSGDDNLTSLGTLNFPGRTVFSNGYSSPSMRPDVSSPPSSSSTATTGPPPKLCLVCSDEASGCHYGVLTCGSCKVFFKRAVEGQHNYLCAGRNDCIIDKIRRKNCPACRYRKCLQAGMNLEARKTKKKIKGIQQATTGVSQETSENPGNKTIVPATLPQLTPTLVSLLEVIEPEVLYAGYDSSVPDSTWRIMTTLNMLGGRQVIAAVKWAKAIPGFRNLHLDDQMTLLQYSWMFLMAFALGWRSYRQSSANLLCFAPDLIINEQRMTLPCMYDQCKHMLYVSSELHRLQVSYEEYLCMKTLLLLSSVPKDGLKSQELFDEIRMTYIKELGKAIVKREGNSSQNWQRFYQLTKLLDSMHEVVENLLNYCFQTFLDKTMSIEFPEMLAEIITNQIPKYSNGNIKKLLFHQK
Chain of 3',5'-cyclic-AMP phosphodiesterase 4B (Homo sapiens) (Q07343 whole entry, looked up): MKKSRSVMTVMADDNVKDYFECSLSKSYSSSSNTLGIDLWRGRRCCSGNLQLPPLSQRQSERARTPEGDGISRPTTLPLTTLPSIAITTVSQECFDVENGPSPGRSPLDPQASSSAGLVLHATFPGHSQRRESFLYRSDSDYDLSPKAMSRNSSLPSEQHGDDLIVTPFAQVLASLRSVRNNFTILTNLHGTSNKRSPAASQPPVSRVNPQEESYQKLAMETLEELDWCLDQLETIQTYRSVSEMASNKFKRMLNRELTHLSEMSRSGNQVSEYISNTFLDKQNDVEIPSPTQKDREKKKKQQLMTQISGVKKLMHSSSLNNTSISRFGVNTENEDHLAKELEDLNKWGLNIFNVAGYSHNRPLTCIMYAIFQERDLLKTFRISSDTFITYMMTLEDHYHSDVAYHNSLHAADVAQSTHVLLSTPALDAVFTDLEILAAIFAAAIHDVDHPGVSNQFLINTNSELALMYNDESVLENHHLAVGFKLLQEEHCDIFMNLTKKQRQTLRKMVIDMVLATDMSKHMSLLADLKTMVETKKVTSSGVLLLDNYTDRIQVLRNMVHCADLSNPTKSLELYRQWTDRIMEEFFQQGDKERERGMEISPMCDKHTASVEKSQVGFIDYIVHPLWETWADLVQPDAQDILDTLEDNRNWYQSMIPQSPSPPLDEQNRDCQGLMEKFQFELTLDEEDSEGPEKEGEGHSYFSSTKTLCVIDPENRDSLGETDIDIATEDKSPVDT
Chain of Lysosomal acid glucosylceramidase (Homo sapiens) (P04062 whole entry, looked up): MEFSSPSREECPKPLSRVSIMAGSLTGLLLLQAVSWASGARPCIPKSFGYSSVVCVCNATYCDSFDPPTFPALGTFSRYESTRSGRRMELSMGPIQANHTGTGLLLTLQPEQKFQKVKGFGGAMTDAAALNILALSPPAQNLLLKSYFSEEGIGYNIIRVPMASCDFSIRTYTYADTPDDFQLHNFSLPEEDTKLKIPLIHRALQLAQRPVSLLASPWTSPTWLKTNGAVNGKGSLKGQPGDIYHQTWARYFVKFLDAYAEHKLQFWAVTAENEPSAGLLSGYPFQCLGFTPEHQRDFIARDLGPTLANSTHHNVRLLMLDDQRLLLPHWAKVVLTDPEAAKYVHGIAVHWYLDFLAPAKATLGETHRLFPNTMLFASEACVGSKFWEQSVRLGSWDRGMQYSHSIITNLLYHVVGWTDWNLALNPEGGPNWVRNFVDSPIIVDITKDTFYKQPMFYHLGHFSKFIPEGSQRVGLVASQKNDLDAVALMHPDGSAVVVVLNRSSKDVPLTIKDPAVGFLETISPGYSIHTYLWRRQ
Chain of Cytochrome P450 3A4 (Homo sapiens) (P08684 whole entry, looked up): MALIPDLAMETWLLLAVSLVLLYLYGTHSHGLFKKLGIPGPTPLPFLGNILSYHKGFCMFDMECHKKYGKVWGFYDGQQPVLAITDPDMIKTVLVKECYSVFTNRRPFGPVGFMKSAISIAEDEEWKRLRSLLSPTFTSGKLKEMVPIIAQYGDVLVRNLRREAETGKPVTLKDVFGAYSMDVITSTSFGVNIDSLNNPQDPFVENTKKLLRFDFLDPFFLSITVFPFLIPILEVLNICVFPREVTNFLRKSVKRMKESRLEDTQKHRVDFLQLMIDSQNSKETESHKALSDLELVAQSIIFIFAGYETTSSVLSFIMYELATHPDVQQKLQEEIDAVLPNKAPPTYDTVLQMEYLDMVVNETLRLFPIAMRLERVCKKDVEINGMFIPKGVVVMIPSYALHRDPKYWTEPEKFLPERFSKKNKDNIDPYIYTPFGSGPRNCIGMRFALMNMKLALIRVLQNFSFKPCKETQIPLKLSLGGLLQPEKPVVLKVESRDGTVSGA
Chain of Cytochrome P450 1A2 (Homo sapiens) (P05177 whole entry, looked up): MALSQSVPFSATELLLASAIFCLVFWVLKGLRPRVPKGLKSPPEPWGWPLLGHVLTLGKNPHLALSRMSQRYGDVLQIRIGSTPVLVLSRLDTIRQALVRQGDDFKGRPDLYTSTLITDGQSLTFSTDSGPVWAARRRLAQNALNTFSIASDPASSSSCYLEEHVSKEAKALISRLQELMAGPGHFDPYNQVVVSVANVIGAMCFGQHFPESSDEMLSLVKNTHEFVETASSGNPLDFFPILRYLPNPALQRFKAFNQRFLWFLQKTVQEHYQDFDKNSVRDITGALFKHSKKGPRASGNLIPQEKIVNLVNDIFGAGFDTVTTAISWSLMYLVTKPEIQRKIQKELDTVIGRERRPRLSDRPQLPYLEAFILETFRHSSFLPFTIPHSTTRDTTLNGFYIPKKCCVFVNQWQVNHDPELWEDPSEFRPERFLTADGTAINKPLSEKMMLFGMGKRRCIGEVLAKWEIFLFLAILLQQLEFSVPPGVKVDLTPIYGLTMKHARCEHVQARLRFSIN
Chain of Cytochrome P450 2C19 (Homo sapiens) (P33261 whole entry, looked up): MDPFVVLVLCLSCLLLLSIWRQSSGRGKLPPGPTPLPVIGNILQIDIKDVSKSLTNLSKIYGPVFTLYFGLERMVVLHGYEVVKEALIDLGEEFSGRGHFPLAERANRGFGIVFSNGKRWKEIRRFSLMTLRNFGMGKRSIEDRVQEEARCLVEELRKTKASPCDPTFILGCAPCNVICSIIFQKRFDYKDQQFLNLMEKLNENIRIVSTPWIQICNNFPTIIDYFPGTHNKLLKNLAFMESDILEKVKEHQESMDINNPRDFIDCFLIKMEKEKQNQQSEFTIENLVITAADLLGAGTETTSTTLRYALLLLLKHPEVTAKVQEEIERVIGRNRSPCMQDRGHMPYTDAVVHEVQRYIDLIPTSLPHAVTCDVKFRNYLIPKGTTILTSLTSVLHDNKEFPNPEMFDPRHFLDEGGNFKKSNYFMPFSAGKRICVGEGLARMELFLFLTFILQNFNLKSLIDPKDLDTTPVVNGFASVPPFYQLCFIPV
Chain of Cytochrome P450 2D6 (Homo sapiens) (P10635 whole entry, looked up): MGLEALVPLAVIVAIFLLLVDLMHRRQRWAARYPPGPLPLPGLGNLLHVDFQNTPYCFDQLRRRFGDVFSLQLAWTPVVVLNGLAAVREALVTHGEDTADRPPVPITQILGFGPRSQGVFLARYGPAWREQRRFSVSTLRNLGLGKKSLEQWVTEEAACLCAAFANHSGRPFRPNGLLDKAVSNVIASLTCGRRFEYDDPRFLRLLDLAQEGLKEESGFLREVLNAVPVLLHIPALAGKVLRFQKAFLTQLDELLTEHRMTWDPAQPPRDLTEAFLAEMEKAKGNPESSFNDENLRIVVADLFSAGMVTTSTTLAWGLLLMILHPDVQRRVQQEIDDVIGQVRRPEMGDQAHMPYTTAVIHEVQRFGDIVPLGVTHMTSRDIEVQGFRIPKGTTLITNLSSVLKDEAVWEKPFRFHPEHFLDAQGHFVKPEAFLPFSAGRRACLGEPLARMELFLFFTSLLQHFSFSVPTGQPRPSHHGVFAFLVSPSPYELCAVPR

As to `O=C(c1ccco1)N1CCC[C@@]2(CCN(C(c3ccccc3)c3ccccc3)C2)C1`, the Potency in [1] is > 11.4 µM (inactive); in experiment [3] it was 25.1 µM (active); in [5], > 46 µM (inactive); in experiment [9], 3.16 µM (active). The results for the activity change, negative = inhibition in experiment [2] and in experiment [10] were -9.33% (inactive) and -15.2% (inactive), respectively. Also, in experiment [4], the activity, negative = inhibition was 3.09% (inactive). In addition, the Potency entry in experiment [6], in experiment [7] and in experiment [8] was “inactive” each time. Also, the max response in experiment [10] (setting [15]) was -10.5%; in experiment [10] (setting [16]), -26.4%. Also, in [11], the outcome was inactive.
Take `CC(C)CN1CCCC2(CCN(C(=O)c3cc(C(F)(F)F)cc(C(F)(F)F)c3)CC2)C1`: the Potency in experiment [1] was > 11.4 µM (inactive); in [3] it was 12.6 µM (active); in [5] it was > 46 µM (inactive). Moreover, the figures for the activity change, negative = inhibition in experiment [2] and in experiment [10] were -4.78% (inactive) and 2.29% (inactive), respectively. The activity, negative = inhibition in experiment [4] is -8.44% (inactive). Moreover, the Potency result in [6] and in experiment [8] was “inactive” in each case. In addition, the activation in experiment [12] is -20.4% (inactive). For the same compound, the max response in [10] (setting [15]) is 11.6%; in experiment [10] (setting [16]) it was 17.9%. Further, the outcome in experiment [11] was inactive.
As to `O=C(c1cc(C(F)(F)F)cc(C(F)(F)F)c1)N1CCC[C@@]2(CCN(c3ncccn3)C2)C1`, the values for the Potency in experiment [1] and in [5] were > 11.4 µM (inactive) and > 46 µM (inactive), respectively. The activity change, negative = inhibition is 8.42% (inactive) in experiment [2] and 4.69% (inactive) in experiment [10]. For the same compound, the Potency entry in experiment [3], in experiment [6], in [7] and in experiment [8] was “inactive” throughout. In addition, the activity, negative = inhibition in [4] was -17.1% (inactive). Moreover, the max response in experiment [10] (setting [15]) came to 8.96%; in experiment [10] (setting [16]), 17.5%. Further, the outcome in experiment [11] was inactive.
Take `O=S(=O)(c1ccccc1)N1CCC2(CCN(Cc3ccccc3)CC2)CC1`: the Potency was > 11.4 µM (inactive) in [1] and > 46 µM (inactive) in [5]. Further, the activity change, negative = inhibition is 5.55% (inactive) in experiment [2] and 3.53% (inactive) in experiment [10]. The Potency result in [3], in experiment [6] and in [7] was “inactive” throughout. Besides, in experiment [4], the activity, negative = inhibition is 1.04% (inactive). Moreover, the activation in [12] was 14.1% (inactive). The max response in experiment [10] (setting [15]) came to 18.1%; in experiment [10] (setting [16]), 22.9%. Besides, the result in [11] was inactive.
For `N#Cc1ccc(CN2CC3(CCN(C(=O)c4cccc(F)c4)CC3)C2)cc1`, the Potency was > 11.4 µM (inactive) in [1], 3.98 µM (active) in [3], > 46 µM (inactive) in experiment [5] and 2 µM (active) in [14]. The activity change, negative = inhibition in [2] was 20.2% (inactive); in [10] it was -2.25% (inactive). The activity, negative = inhibition in experiment [4] was -1.68% (inactive). The Potency entry in experiment [7] and in experiment [13] was “inactive” in each case. Moreover, the max response in experiment [10] (setting [15]) was determined as 2.82%; in [10] (setting [16]), 3.31%. Besides, the outcome in experiment [11] was inactive.
